Values without a mark were called inactive. Results filed as inconclusive are left out. Active and inactive are the calls of the source. Unless noted, the call rests on the fitted dose curve; in most records, active means well fitted curve in the direction sought with a large enough effect in the repeat runs; inconclusive means weak or mixed curves; inactive means no such curve, though single readings can be large; an effect the other way counts as inactive or inconclusive.

This is an account of results in PubChem BioAssay (Tox21).

Assay [1] is described as follows: A CellTox Green Cytotoxicity Assay to monitor cytotoxicity in HepG2 cells - 0 hour (AID 1224882). Further: nearly all actives have a fitted effect of over 35% in size. In outline: (§1)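 Cells and non-lytic dye reagent are dispensed together (600 HepG2 cells/well) and incubated 5 h before DMSO compound transfer. Kinetic fluorescence is then recorded in the same wells during 40 h at 37 C.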
Assay [2] is described as follows: A CellTox Green Cytotoxicity Assay to monitor cytotoxicity in HepG2 cells - 32 hour (AID 1224883). Further: nearly all actives have a fitted effect of over 50% in size. Further: potency means the concentration at half of the fitted maximal effect. In outline:
as §1

A short description of assay [3]: A CellTox Green Cytotoxicity Assay to monitor cytotoxicity in HEK293 cells - 8 hour (AID 1224884). Further: nearly all actives have a fitted effect of over 35% in size. In outline: (§2)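 Cells (HEK293, 600/well) and dye reagent are dispensed together. After 5 h at 37 C, 23 nL compound is pinned in. Plates stay at 37 C for 40 h with fluorescence read at 0h, 8h, 16h, 24h, 32h and 40h.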
A short description of assay [4]: qHTS RealTime-Glo MT Cell Viability Assay in HepG2 cells - 16 hour (AID 1224885). Further: nearly all actives have a fitted effect of over 50% in size. In outline:
(§3)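 Viability was tracked continuously by NanoLuc luminescence from prosubstrate reduced by living HepG2 cells, at successive time points over 40 h of compound exposure. Cells with reagent were preincubated 5 h at 37 °C before compound addition.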
Background: qHTS replaces the single test concentration by a dilution series.

Assay [5] in a line: qHTS RealTime-Glo MT Cell Viability Assay in HEK293 cells - 24 hour (AID 1224886). Further: top concentration of the series differs between compounds; nearly all actives have a fitted effect of over 50% in size. In outline:
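Viability tracked continuously by luminescence as live cells reduce a prosubstrate for NanoLuc; HEK293 cells preincubated 5 h, compound-treated at 37 C, and read at 0, 8, 16, 24, 32 and 40 h.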

Assay [6] in a line: qHTS RealTime-Glo MT Cell Viability Assay in HEK293 cells - 8 hour (AID 1224887). Further: top concentration of the series differs between compounds; nearly all actives have a fitted effect of over 50% in size. In outline: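 Real-time viability in HEK293: signal arises when living cells convert a prosubstrate for NanoLuc in the medium, so luminescence tracks viable cell number. Compound (23 nL, DMSO) added 5 h post-seeding; kinetic reads at 0–40 h, 37 C.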
Assay [7] can be described thus: A CellTox Green Cytotoxicity Assay to monitor cytotoxicity in HEK293 cells - 16 hour (AID 1224888). Further: nearly all actives have a fitted effect of over 35% in size. In outline:
as §2

Assay [8] in a line: qHTS RealTime-Glo MT Cell Viability Assay in HepG2 cells - 0 hour (AID 1224889). Further: nearly all actives have a fitted effect of over 50% in size. In outline:
as §3

Assay [9] in a line: A CellTox Green Cytotoxicity Assay to monitor cytotoxicity in HepG2 cells - 8 hour (AID 1224890). Further: nearly all actives have a fitted effect of over 45% in size. In outline:
as §1

Assay [10] is described as follows: qHTS assay to identify small molecule antagonists of the estrogen receptor alpha (ER-alpha) signaling pathway using the BG1 cell line in the presence of 0.1 nM 17-beta-estradiol - cell viability counter screen (AID 1259241). Further: nearly all actives have a fitted effect of over 40% in size. In outline: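 Following 5 days in phenol red-free medium with charcoal-stripped serum, VM7Luc4E2 cells received test compounds alongside 0.1 nM 17beta-estradiol (final) at 37C for 22 hr. Live cells were then quantified via protease-substrate fluorescence.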

Assay [11] in a line: qHTS assay to identify small molecule antagonists of the androgen receptor (AR) signaling pathway using the MDA cell line in the presence of 0.5 nM R1881 - cell viability counter screen (AID 1259242). Further: nearly all actives have a fitted effect of over 45% in size. In outline:
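Steps: plate MDA-kb2 cells, rest 5 hr at 37C without CO2; pin in compounds in DMSO; add R1881 to 0.5 nM final; incubate 16 hr; add CellTiter-Fluor, 30 min; read fluorescence.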

Assay [12] can be described thus: qHTS assay to identify small molecule HDAC inhibitors (AID 1259364).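 Further: wild-type HCT-116 cells with endogenous class I/II HDAC activity; top concentration of the series differs between compounds; nearly all actives have a fitted effect of over 45% in size.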 In outline:
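Cells (HCT-116, wild type) are seeded at 1,500 per well, incubated overnight, treated with compound in DMSO for 2 hr, then developed with HDAC-Glo I/II reagent for 30 min at room temperature.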

A short description of assay [13]: qHTS assay to identify small molecule HDAC inhibitors - cell viability counter screen (AID 1259365). In outline: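 HCT-116 wild-type, overnight attachment; 2hr drug exposure, 37C; CellTiter-Glo luminescent ATP readout after 30min RT.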
The nature of assay [14]: qHTS assay to identify small molecule antagonists of the sonic hedgehog signaling (Shh) pathway - cell viability counter screen (AID 1259367). Further: nearly all actives have a fitted effect of over 55% in size. Further: potency means the concentration at half of the fitted maximal effect. In outline:
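Viability was read by CellTiter-Fluor fluorescence in the same wells, reagent added 23 hr into compound treatment and incubated 1 hr at 37C. The 3T3 Gli1-Luc reporter cells (2,000/well) received conditioned medium after compound and ran 24 hr.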

A short description of assay [15]: qHTS assay to identify small molecule agonists of the sonic hedgehog signaling (Shh) pathway (AID 1259368; calls by dose curve;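 further: NIH/3T3-derived 3T3Gli1-Luc cells carrying a stable Gli1-driven firefly luciferase reporter; series mostly up to about 92 µM; nearly all actives have a fitted effect of over 15% in size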). In outline:
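Cells of a mouse NIH/3T3 clone stably expressing luciferase under the Gli1 transcriptional response element are exposed to test chemicals for 24 hr at 37 C. Pathway activation is detected as a rise in luminescence.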

The nature of assay [16]: qHTS assay to identify small molecule antagonists of the sonic hedgehog signaling (Shh) pathway (AID 1259369; calls by dose curve; further: nearly all actives have a fitted effect of over 45% in size; further: potency means the concentration at half of the fitted maximal effect). In outline:
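Cells are plated and held 4hr at 37 C, compounds (DMSO) are pinned in, conditioned medium is added to stimulate the pathway, and after 24hr luciferase reagent is added for 30min before luminescence is read.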

The target of assay [17] is Androgen receptor (Homo sapiens) (UniProt P10275). As to the kind of experiment: qHTS assay to identify small molecule antagonists of the androgen receptor (AR) signaling pathway using the MDA cell line in the presence of 0.5 nM R1881 (AID 1259243). Further: nearly all actives have a fitted effect of over 50% in size. In outline: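 Stably transfected MDA-kb2 cells express luciferase from an MMTV promoter bearing both AR and GR response elements. Compounds plus 0.5 nM R1881 (final) were incubated 16 hr at 37C without CO2, then luminescence measured.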

The target of assay [18] is Estrogen receptor (Homo sapiens) (UniProt P03372). As to the kind of experiment: qHTS assay to identify small molecule antagonists of the estrogen receptor alpha (ER-alpha) signaling pathway using the BG1 cell line in the presence of 0.1 nM 17-beta-estradiol (AID 1259244). Further: nearly all actives have a fitted effect of over 50% in size. In outline:
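Antagonist mode: compounds in DMSO are pinned onto VM7Luc4E2 reporter cells, 0.1 nM final 17beta-estradiol is added, and after 22 h at 37C luciferase luminescence is measured with ONE-Glo.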

A short description of assay [19]: qHTS assay to identify small molecule phospholipidosis (PLD) inducers (AID 1259344; active means well fitted curve in the direction sought with a large enough effect; an effect the other way counts as inactive or inconclusive). In outline:
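Phospholipid accumulation was scored by imaging: fixed, Hoechst-counterstained HepG2 cells stained with LipidTOX Red after 24 h compound exposure at 37 C. Read-outs were pit count and pit intensity per well or per cell, with amiodarone and DMSO controls.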

The nature of assay [20]: qHTS assay to identify small molecule agonists of the sonic hedgehog signaling (Shh) pathway - cell viability counter screen (AID 1259366). Further: nearly all actives have a fitted effect of over 50% in size. Further: potency means the concentration at half of the fitted maximal effect. In outline:
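Compounds in DMSO were pin-transferred onto 3T3 Gli1-Luc cells that had settled 4hr; plates then stood 24hr at 37C and 5% CO2. One hour before the end, CellTiter-Fluor was added and fluorescence recorded.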
On the % scale 0 is the no-effect control and ±100 the full control effect.

Sequence of Estrogen receptor (Homo sapiens) (P03372 whole entry, looked up): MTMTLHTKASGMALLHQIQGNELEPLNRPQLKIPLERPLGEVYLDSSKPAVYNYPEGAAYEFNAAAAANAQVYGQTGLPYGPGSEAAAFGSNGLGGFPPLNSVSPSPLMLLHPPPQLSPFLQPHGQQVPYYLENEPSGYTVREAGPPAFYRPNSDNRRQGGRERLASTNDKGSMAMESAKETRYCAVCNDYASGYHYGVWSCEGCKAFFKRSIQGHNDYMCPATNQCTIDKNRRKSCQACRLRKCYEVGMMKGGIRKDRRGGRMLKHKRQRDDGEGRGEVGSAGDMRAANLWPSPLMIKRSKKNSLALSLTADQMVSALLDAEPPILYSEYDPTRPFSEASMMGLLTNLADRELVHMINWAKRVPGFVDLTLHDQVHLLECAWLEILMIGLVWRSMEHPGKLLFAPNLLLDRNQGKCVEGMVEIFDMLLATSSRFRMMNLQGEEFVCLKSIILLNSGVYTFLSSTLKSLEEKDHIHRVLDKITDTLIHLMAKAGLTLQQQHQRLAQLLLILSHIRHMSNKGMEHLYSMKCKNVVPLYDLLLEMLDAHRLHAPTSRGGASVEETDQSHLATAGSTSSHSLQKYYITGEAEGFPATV
Sequence of Androgen receptor (Homo sapiens) (P10275 whole entry, looked up): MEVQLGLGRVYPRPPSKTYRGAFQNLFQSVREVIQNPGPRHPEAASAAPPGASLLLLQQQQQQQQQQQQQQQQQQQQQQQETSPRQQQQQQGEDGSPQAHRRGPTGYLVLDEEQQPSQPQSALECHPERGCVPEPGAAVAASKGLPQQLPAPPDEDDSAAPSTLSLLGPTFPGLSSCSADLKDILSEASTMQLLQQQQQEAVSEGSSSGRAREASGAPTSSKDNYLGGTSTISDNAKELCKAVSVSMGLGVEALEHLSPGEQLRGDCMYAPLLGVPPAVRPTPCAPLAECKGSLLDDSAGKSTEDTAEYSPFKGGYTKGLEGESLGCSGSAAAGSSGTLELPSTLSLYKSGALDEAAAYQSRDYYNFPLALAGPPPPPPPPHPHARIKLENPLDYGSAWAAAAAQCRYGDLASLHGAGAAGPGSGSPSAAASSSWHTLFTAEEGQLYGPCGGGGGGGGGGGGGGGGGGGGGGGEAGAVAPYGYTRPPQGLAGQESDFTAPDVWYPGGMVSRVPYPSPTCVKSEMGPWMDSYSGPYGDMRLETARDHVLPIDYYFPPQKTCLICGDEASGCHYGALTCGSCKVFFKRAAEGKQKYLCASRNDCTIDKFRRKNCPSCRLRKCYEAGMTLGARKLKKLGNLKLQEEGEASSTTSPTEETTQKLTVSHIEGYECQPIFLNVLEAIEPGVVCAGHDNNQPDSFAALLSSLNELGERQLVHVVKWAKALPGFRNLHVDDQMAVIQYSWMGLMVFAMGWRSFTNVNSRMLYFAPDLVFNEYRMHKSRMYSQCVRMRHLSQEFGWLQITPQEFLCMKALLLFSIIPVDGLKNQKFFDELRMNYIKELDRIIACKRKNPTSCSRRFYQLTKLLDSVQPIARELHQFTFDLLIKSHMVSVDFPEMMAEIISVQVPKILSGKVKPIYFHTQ

With `CC(C)CCCCCCOC(=O)c1ccc(C(=O)OCCCCCCC(C)C)c(C(=O)OCCCCCCC(C)C)c1`, the Potency entry in [1], in assay [2], in [3], in assay [4], in assay [5] and in assay [6] was “inactive” each time. Besides, the Potency entry in assay [7], in [8], in assay [9], in assay [10], in assay [11] and in assay [12] was “inactive” throughout. For the same compound, the Potency result in assay [14] and in assay [16] was “inactive” throughout. Moreover, the compound was called inactive in [13] and in assay [15].
For `CCCOc1ccc2nc(NC(=O)OC)[nH]c2c1`, the Potency result in assay [1], in assay [2], in assay [3], in assay [4], in assay [6] and in [7] was “inactive” each time. The Potency result in assay [8], in assay [9], in assay [10], in assay [11], in assay [17] and in assay [18] was “inactive” in each case. In addition, the Potency result in assay [19], in [20], in [14] and in [16] was “inactive” in each case. Besides, the compound was called inactive in assay [13] and in assay [15].
In the case of `CCN(CC)C(C)CN1c2ccccc2Sc2ccccc21` (centres undefined), the Potency result in assay [1], in assay [2], in [3], in assay [4], in assay [6] and in [7] was “inactive” throughout. Further, the Potency entry in [8], in assay [9], in assay [10], in assay [11], in assay [18] and in assay [19] was “inactive” throughout. In addition, the Potency entry in assay [12], in assay [14] and in assay [16] was “inactive” throughout. The call in assay [13] and in assay [15] was inactive.
On to `C=Cc1c(C)c2cc3[nH]c(cc4nc(cc5nc(cc1[nH]2)C(C)=C5CCC(=O)O)C(CCC(=O)O)=C4C)c(C)c3C=C`, for which the Potency result in assay [1], in assay [2], in [3], in assay [4], in assay [5] and in assay [6] was “inactive” in each case. The Potency result in assay [7], in [8], in assay [9], in assay [19] and in assay [12] was “inactive” throughout. Besides, the outcome in [13] and in assay [15] was inactive. For the same compound, the Potency in assay [20] was 13.3 µM (active); in [14], 23.7 µM (active).
`Oc1ccc2c(c1)OCO2`: the Potency entry in [1], in [2], in assay [3], in assay [4], in assay [5] and in [6] was “inactive” in each case. Also, the Potency result in assay [7], in [8], in [9], in assay [11], in assay [18] and in assay [12] was “inactive” each time. Further, in assay [14], the Potency result is “inactive”. In addition, the call in [13] and in [15] was inactive.
Take `CN1CCC(=C2c3ccccc3CCc3sccc32)CC1`: the Potency result in assay [1], in [3], in assay [4], in assay [5], in [6] and in assay [7] was “inactive” in each case. Moreover, the Potency result in [8], in assay [9], in assay [11], in assay [12], in assay [20] and in [14] was “inactive” each time. In addition, the Potency is 23.9 µM (active) in assay [2] and 2.98 µM (active) in assay [16]. In addition, the result in assay [13] and in assay [15] was inactive.
`NC[C@H]1O[C@H](O[C@H]2[C@H](O)[C@@H](O[C@H]3O[C@H](CO)[C@@H](O)[C@H](N)[C@H]3O)[C@H](N)C[C@@H]2N)[C@H](O)[C@@H](O)[C@@H]1O`: the cytotoxicity in [1] is 1.08% [at 6.97 µM]. Further, the cytotoxicity increase in assay [2] was 13.2% [at 6.97 µM]; in [3], 7.24% [at 6.97 µM]; in [9], 21.1% [at 6.97 µM]. For the same compound, the activity change, negative = cytotoxic in [4] was 2.6% [at 6.97 µM]. The activity change, negative = cytotoxicity is 13.6% [at 6.97 µM] in assay [5], 2.67% [at 6.97 µM] in assay [6], 17.3% [at 6.97 µM] in assay [8] and 2.31% [at 8.39 µM] in assay [13]. Moreover, the activity change in [7] was 6.94% [at 6.97 µM, stronger effect = higher value]; in [15], 1.6% [at 8.39 µM]. Moreover, the results for the viability change, negative = cytotoxic in [11], in [20] and in assay [14] were 1.3% [at 8.39 µM], -24.3% [at 8.39 µM] and -30.1% [at 8.39 µM], respectively. For the same compound, the Potency entry in assay [19] was “inactive”. Also, the activity change, negative = inhibition in assay [12] was -0.959% [at 8.39 µM]; in [16], -24.7% [at 8.39 µM].
